The text below walks through data of ChEMBL document CHEMBL3433997, “St. Jude Leishmania screening dataset” (2016).

Common to all, as to type: functional
Experiment [1] addresses Solute carrier family 2, facilitated glucose transporter member 1 (Homo sapiens) (UniProt P11166). In words: ST_JUDE_LEISH: Cytotoxicity at 2uM final concentration against transgenic Leishmania Mexicana promastigotes LmGLUT1 that are glucose transport deficient and complemented with the human glucose transporter GLUT1. Activity is measured by DNA content using SYBR green in vitro.

The target in experiment [2] is Hexose transporter 1 (Plasmodium falciparum) (UniProt O97467). As to the kind of experiment: ST_JUDE_LEISH: Cytotoxicity at 2uM final concentration against transgenic Leishmania Mexicana promastigotes LmPfHT that are glucose transport deficient and complemented with the Plasmodium falciparum hexose transporter. Activity is measured by DNA content using SYBR green in vitro.

For experiment [3], the target named is Glucose transporter (Leishmania mexicana) (UniProt O61059). In words: ST_JUDE_LEISH: Cytotoxicity at 2uM final concentration against transgenic Leishmania Mexicana promastigotes LmGT2 that are glucose transport deficient and complemented with the L. Mexicana glucose transporter 2. Activity is measured by DNA content using SYBR green in vitro.

Chain of Solute carrier family 2, facilitated glucose transporter member 1 (Homo sapiens) (P11166 whole entry): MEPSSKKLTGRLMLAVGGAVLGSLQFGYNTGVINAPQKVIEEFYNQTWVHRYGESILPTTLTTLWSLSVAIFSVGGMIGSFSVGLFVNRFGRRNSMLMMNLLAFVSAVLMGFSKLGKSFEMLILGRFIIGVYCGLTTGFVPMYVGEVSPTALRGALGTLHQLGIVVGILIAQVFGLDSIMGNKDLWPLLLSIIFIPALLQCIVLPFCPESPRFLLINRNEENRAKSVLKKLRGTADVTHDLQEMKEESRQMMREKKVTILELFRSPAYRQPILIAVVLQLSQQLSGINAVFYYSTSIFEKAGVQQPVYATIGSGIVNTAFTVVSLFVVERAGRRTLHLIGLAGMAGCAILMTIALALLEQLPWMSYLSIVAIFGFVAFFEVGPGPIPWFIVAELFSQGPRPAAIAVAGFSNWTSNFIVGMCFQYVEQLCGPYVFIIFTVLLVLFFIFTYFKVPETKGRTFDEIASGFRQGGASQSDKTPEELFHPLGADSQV

Take `CCCCSc1c(CNCCCCCCNCc2ccc3ccccc3c2SCCCC)ccc2ccccc12`: the inhibition (usually the drop in the measured response relative to a control, in per cent) was 10.7% in experiment [1], 5.83% in experiment [2] and 0.58% in experiment [3].

Regarding `CC(C)[C@H](NC(=O)c1ccc(O)c(-c2ccc(Cl)c(Cl)c2)c1)C(=O)NCCN1CCCCC1`, the inhibition in experiment [1] is -0.08%; in experiment [2] it was 1.9%; in experiment [3] it was -1.44%.

Turning to `Cc1cccc2nc(-c3ccc(-c4cccc(CNCC5CCCO5)c4)s3)[nH]c12` (stereo not given), the inhibition in experiment [1] came out at 13%; in experiment [2], 11.4%; in experiment [3], 11.3%.

On to `Cc1noc(C)c1C(=O)N1CCc2cc3nccc(N4CCN5CCC[C@H]5C4)c3cc21`, for which the inhibition in experiment [1] is 0.08%; in experiment [2] it was 1.27%; in experiment [3] it was -0.53%.

`CN1CCCc2ccc(NC(=O)Nc3ccc(-c4ccccc4)cc3)cc2C1`: the figures for the inhibition in experiment [1], in experiment [2] and in experiment [3] were -3.44%, 0.82% and -0.14%, respectively.

`CCc1c(C)nc2nc(Cc3cccc(F)c3)nn2c1N1CCN(c2ccccn2)CC1`: the inhibition is 14.9% in experiment [1], 12% in experiment [2] and 9.56% in experiment [3].

As to `Cc1ncccc1C(=O)Nc1cccc(-c2cccc(-c3nc4cc(C(F)(F)F)ccc4[nH]3)c2)c1`, the inhibition in experiment [1] is 0.73%; in experiment [2], 1.25%; in experiment [3], -2.48%.

For the compound `COC(=O)c1ccc2nc(-c3cc(-c4cccc(-c5ccccc5)c4)cnc3N)[nH]c2c1`, the inhibition was 5.22% in experiment [1], 5.28% in experiment [2] and 4.17% in experiment [3].

Consider `CCNc1cc(C)nc(Nc2ccc(NC(=O)c3c(F)cccc3Cl)cc2)n1`, for which the figures for the inhibition in experiment [1], in experiment [2] and in experiment [3] were 10.6%, 11% and 2.56%, respectively.

For `O=C(Nc1cccc(-c2cccc(CN3CCCC3)c2)c1)c1ccc(Cl)cc1`, the inhibition was determined as 1.55% in experiment [1], 1.32% in experiment [2] and 3.94% in experiment [3].

On to `COc1ccc(NC(=O)c2ccc(-c3nc(-c4ccc(Cl)cc4)cs3)cc2)cc1N1CCN(C)CC1`, for which the inhibition in experiment [1] amounted to 0.97%; in experiment [2], 0.94%; in experiment [3] it was 0.9%.

For the compound `C[C@H](NC(=O)c1c(CN2CCC(N3CCCCC3)CC2)c(-c2ccccc2)nc2cc(O)ccc12)C1CCCCC1`, the inhibition in experiment [1] is 4.25%; in experiment [2], 4.06%; in experiment [3], 3.03%.

Take `Cc1ccc2cc(NC(=O)c3cccc(C(=O)Nc4ccc5nc(C)ccc5c4)n3)ccc2n1`: the values for the inhibition in experiment [1], in experiment [2] and in experiment [3] were 15.1%, 12.2% and 11.6%, respectively.

For the compound `c1ccc(-c2nc3ccccc3[nH]2)c(Nc2ccnc3cc(-c4nccs4)ccc23)c1`, the inhibition in experiment [1] turned out to be 4.76%; in experiment [2], 0.91%; in experiment [3], 0.58%.

`Cc1nc(C)c(-c2ccc(Oc3ccc(Cl)cc3Cl)cc2)c(O)c1Br`: the inhibition in experiment [1] was -1.34%; in experiment [2], -0.13%; in experiment [3] it was 0.66%.

Turning to `CC1CN(Cc2cccc(-c3ccc(-c4nc5cc(F)ccc5[nH]4)cc3)c2)CC(C)O1` (stereo not given), the results for the inhibition in experiment [1], in experiment [2] and in experiment [3] were 3.14%, 1.73% and 2.23%, respectively.

Turning to `CS(=O)(=O)c1ccc(CCNCc2ccc(-c3ccc(CN(C(=O)C4CCCC4)C4CCN(Cc5ccccc5)CC4)cc3)nc2)cc1`, the inhibition in experiment [1] was 0.69%; in experiment [2], 0.71%; in experiment [3] it was -2.64%.

As for `Oc1ccc(CN2Cc3ccccc3OC3(CCN(Cc4c[nH]c5cnccc45)CC3)C2)cc1`, the inhibition in experiment [1] is -0.29%; in experiment [2], -0.21%; in experiment [3] it was -3.09%.

As for `Cc1ccc(-n2cc(CNCC3CCN(CCO)CC3)c(-c3ccc(F)cc3)n2)cc1`, the inhibition is 85% in experiment [1], 2.77% in experiment [2] and 28.2% in experiment [3].

On to `O=C(Nc1ccccc1)c1cccc(Nc2nccc(Nc3ccc(Oc4ccccc4)cc3)n2)c1`, for which the inhibition in experiment [1] turned out to be 0.65%; in experiment [2], 1.07%; in experiment [3] it was 0.87%.

In the case of `Nc1c(-c2ccc(C(=O)NCCNCc3ccccc3)cc2)cnn1-c1ccc(C(F)(F)F)cc1`, the inhibition in experiment [1] was 3.28%; in experiment [2], 2.76%; in experiment [3] it was -0.31%.

On to `Cc1ccc(-c2cccc3c(NC(=O)Nc4ccc5nccc(N6CCN(C)CC6)c5c4)cccc23)cn1`, for which the inhibition stood at 0.51% in experiment [1], 0.17% in experiment [2] and 7.64% in experiment [3].

For `CCCNC(=O)c1cncc(-c2cccc(CNC3Cc4ccccc4C3)c2)c1`, the inhibition in experiment [1] was -1.27%; in experiment [2], -1.42%; in experiment [3] it was -1.3%.

In the case of `O=C(Nc1cccc(CN2CCCN(CCc3ccccc3)CC2)c1)c1ccc(Cl)c(Cl)c1`, the inhibition in experiment [1] was 8.79%; in experiment [2], 8.5%; in experiment [3], -3.05%.

For the compound `COc1cc(C2C(Oc3ccccc3)C(=O)N2Cc2ccc(F)cc2)cc(OC)c1OC` (stereo not given), the results for the inhibition in experiment [1], in experiment [2] and in experiment [3] were 3.73%, 3.29% and 2.56%, respectively.

Take `Cc1cc(=NN=Cc2ccccc2Cl)c2ccccc2[nH]1`: the inhibition was 8.12% in experiment [1], 8.36% in experiment [2] and 5.86% in experiment [3].

For `COc1ccc(CCNCCCCCCNCCCc2ccc(Cl)cc2)cc1OC`, the inhibition in experiment [1] was determined as 4.72%; in experiment [2], 2.45%; in experiment [3] it was 4.39%.

Turning to `Cc1cc(=NN=Cc2ccccn2)c2cc(F)ccc2[nH]1`, the inhibition in experiment [1] is 4.3%; in experiment [2] it was 5.11%; in experiment [3] it was 0.4%.

On to `CC(=O)Nc1ccc(CN2CCc3ccc(NS(=O)(=O)c4cccc(OCc5ccc(Cl)cc5)c4)cc3CC2)s1`, for which the inhibition in experiment [1] was 2.65%; in experiment [2] it was -0.08%; in experiment [3], 0.54%.

`O=C(NC12CC3CC(CC(C3)C1)C2)C(=O)c1c[nH]c2ccccc12`: the values for the inhibition in experiment [1], in experiment [2] and in experiment [3] were 3.4%, 3.09% and 1.4%, respectively.

For the compound `CC(O)C1CCCCN1C(=O)c1cccc(-c2ccc(-c3nc4cc(F)ccc4[nH]3)cc2)c1` (stereo not given), the inhibition was 2.72% in experiment [1], 5.12% in experiment [2] and 4.37% in experiment [3].

On to `CN1CCC(Oc2ccc(CN3CC[C@H](NC(=O)c4ccc(Cl)c(Cl)c4)C3)c3ccccc23)C1` (stereo not given in full), for which the results for the inhibition in experiment [1], in experiment [2] and in experiment [3] were 2.7%, 4.41% and 3.37%, respectively.

On to `CCNc1cc(C(=O)N[C@@H](Cc2ccccc2)[C@H](O)CNC2(Cc3cccc(Cl)c3)CCC2)cc(N2CCCCS2(=O)=O)c1`, for which the inhibition in experiment [1] is -0.69%; in experiment [2] it was 0.65%; in experiment [3], 2.93%.

`Cc1cc(Nc2cc(Cl)cc(Cl)c2)nc(N)n1`: the inhibition was 9.89% in experiment [1], 10.2% in experiment [2] and 6.94% in experiment [3].

`COc1ccc(CNCc2ccc(-c3ccc(-c4nc5cccc(C)c5[nH]4)cc3)cc2)cc1`: the inhibition in experiment [1] turned out to be 18.1%; in experiment [2], 17.2%; in experiment [3], 10.3%.
